# Hits are enriched below; roughly 7.3% of the tested compounds scored in any of these assays.
# FLuc counter: inhibits or activates purified firefly luciferase, miR-21 counter-screen; P08659; purified FLuc, Km substrates, luminescence inhibition; Potency, µM (series often up to 57.5 µM), without a hit: at the top dose activity change, negative = inhibition, actives largely listed as inhibitors; hit rate 6.9% among 360,000; AID 588342;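 note: plate controls were vehicle for no effect and reference inhibitor for full effect; nearly all actives have a fitted effect of over 55% in size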
# Target sequence (P08659 whole entry, looked up): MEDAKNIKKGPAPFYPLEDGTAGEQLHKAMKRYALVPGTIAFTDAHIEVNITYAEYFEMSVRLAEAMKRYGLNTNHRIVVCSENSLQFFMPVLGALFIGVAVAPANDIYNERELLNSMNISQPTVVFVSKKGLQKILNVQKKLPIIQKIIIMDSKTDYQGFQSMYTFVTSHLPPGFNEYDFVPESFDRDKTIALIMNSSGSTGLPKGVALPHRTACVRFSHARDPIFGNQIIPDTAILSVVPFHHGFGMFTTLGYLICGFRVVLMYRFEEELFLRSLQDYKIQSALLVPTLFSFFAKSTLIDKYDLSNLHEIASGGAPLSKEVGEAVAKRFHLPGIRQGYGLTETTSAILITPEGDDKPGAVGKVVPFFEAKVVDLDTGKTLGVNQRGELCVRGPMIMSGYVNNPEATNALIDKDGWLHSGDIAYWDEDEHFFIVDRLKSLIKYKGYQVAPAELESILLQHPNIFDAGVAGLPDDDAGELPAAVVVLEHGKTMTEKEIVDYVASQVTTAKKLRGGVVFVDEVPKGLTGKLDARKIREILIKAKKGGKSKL
#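 Purified P. pyralis luciferase (10nM final) with 10uM D-luciferin and 10uM ATP (Km levels) in 50mM Tris acetate pH 7.5, 10mM Mg acetate, 0.01% Tween-20, 0.05% BSA; qHTS 6-point titration, ~60 µM downward; luminescence read.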
# Rab9 promoter act: activators of Rab9 promoter; Huh7 Rab9 promoter-luciferase reporter, luminescence, 24 h; hit rate 2.8% among 320,000; Potency, µM (series often up to 9.22 µM), inactives show top-dose activation, negative = inhibition, usual class: activators; note: % of control where 0% means no effect; nearly all actives have a fitted effect of over 60% in size
#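 Luminescence from Amplite-detected luciferase (10 minutes, ambient) reports Rab9 promoter activation. Before that, stable Rab9-luciferase Huh7 cells (1500/well, reduced-serum OP-MEM I plus 10% FBS) were exposed to compound for 24 hours at 37C.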
# Luc counter: Kinase-Glo luciferase inhibition (counter-screen); Q27757; Kinase-Glo luciferase, ATP luminescence, 8 min; Potency, µM (series often up to 38.3 µM), inactives show at the highest dose activity change, negative = inhibition, actives largely listed as inhibitors; AID 1379; hit rate 0.28% among 200,000; note: % is set by controls: 0 for no effect and ±100 for the full control effect; nearly all actives have a fitted effect of over 60% in size
#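 Light output from Kinase-Glo luciferase with luciferin and 10 uM ATP in 50 mM imidazole pH 7.2, KCl, MgCl2, Tween 20, BSA; compound pin-delivered, 8-min ambient incubation, then luminescence read.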
# NPC1 promoter act: NPC1 promoter activation; Huh7 NPC1 promoter luciferase reporter, 24 h; Potency, µM (titrated, usually from 9.22 µM), for the others: at the highest dose activation, hits mostly activators; hit rate 2.4% among 320,000; AID 485313; note: % of control where 0% means no effect; nearly all actives have a fitted effect of over 60% in size
#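 Luciferase expression driven by the NPC1 promoter was measured in stably transfected Huh7 cells after a 24 h compound incubation, using a luciferase reagent and a luminescence read.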
# ELG1 genotox: inducers of genotoxicity in HEK293T ELG1-luciferase cells; AID 504466; Potency, µM (doses to about 46 µM), inactives show at the highest dose activity change, positive = activation, usual class: activators; HEK293T ELG1-luciferase reporter, luminescence, 16 h; hit rate 1.3% among 330,000; note: % of control where 0% means no effect; nearly all actives have a fitted effect of over 60% in size
#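 ELG1-luciferase HEK293T cells, 2,000/well; compound pinned in; 16 hr, 37 °C, 5% CO2; ONE-Glo, 30 min RT; luminescence on CCD imager.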
# SMN2 splice up: increases expression of the SMN2 splice variant; HEK293 SMN2-luciferase splicing reporter, luminescence, 30-36 h; AID 1458; Potency, µM (highest dose often 46.1 µM), for the others: top-dose activity change, positive = activation, usual class: activators; hit rate 2.8% among 210,000; note: % of control where 0% means no effect; nearly all actives have a fitted effect of over 55% in size
#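 HEK293 cells carry an SMN2 minigene-luciferase reporter in which exon 7 inclusion puts luciferase in frame. Cells were seeded at 2000 cells/well, attached for 10-12 hours, then exposed to compounds for 30-36 hours at 37C before ONE-Glo luminescence.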
# * = called active by the depositor; ? = inconclusive; / = no result shown; [ ] = another dose, or the depositor's remark. Calls come from the whole dose curve; as a rule, active = well fitted curve in the direction sought with a large enough effect; inconclusive = small, poorly fitted or top-dose-only effect, or another doubt; inactive = no such curve, though single readings can be large; an effect the other way counts as inactive or inconclusive. Potency is the fitted concentration of half-maximal effect.
SMILES,FLuc counter,Rab9 promoter act,Luc counter,NPC1 promoter act,ELG1 genotox,SMN2 splice up
COc1ccc(C(=O)N2CCC3(CCCN(Cc4ccccc4OC)C3)CC2)cc1,/,/,-3%,/,/,-22%
N#C/C(=N\Nc1ccc(Cl)cc1)C(=O)c1ccccc1,?,-10%,-5%,6%,-10%,-67%
Cc1nnc2ccc(-c3cccc(NS(=O)(=O)c4ccccc4Cl)c3)nn12,8%,1%,/,-16%,?,/
O=C(Nc1cccc(-c2nn[nH]n2)c1)c1ccc(Br)s1,12µM*,27%,/,1%,-1%,/
CCn1cnc2cc(NCc3ccc(N(C)C)cc3)ccc21,?,-3%,1%,0%,?,-18%
COC(=O)c1ccc(OC)c(CN2C(=O)N(c3ccc(C(C)=O)cc3)S(=O)(=O)c3ccccc32)c1,7%,/,/,/,/,/
CCOc1ccccc1NC(=O)c1ccc2c(Cl)c3c(nc2c1)CCC3,0.85µM*,/,/,/,/,22%
COc1ccc(Nc2nc(Cl)nc(Nc3ccc(OC)cc3)n2)cc1,5%,2%,13%,0%,-14%,-45%
CCn1nc(C(=O)OCC(=O)Nc2nc(-c3ccc(OC)cc3)cs2)c2ccccc2c1=O,?,?,3%,?,?,10µM*
Cc1ccc(-c2c(C)n3c4c(=O)n(C)c(=O)n(C)c4nc3n2-c2cccc(O)c2)cc1,-15%,/,/,/,/,2%
COc1ccc(NC(=S)NC(=O)c2ccccc2)cn1,13µM*,1.8µM*,/,?,?,/
Cc1c(Cl)cccc1NC(=O)Nc1nnc(N(C)C2CCCCC2)s1,-10%,/,/,/,/,/
CCCCN1C(=O)c2ccc(C(=O)Nc3ccccc3N3CCOCC3)cc2C1=O,-10%,-2%,1%,-4%,-5%,-6%
COC(=O)c1sc(-c2ccccc2)cc1NC(C)=O,?,2%,-2%,-1%,0%,0%
COc1cccc(-c2nn(-c3ccccc3)cc2CO)c1,13µM*,/,5%,/,/,6%
CCCCOC(=O)Nc1ccc(C(=O)OC)cc1,12µM*,?,-3%,?,?,-2%
COc1ccc(OC)c(/C=C/C(=O)c2ccc3c(c2)OCCO3)c1,2.4µM*,23%,/,20%,7%,/
CCCCNC(=O)c1ccc(NC(=O)C2CCCO2)cc1 (stereo unspecified),-5%,-5%,-1%,-3%,-4%,11%
O=C(Nc1cccc(F)c1)c1ccc2c(c1)OCCO2,4.8µM*,3.2µM*,/,?,?,/
CC(C)OC(=O)CC(=O)CSc1nc2c(cc1C#N)CCCCC2,7.6µM*,?,1%,14%,15µM*,?
O=C(Nc1cccc([N+](=O)[O-])c1)Nc1cccs1,27µM*,9%,-2%,10%,-8%,-19%
O=C(CCn1cnc2onc(-c3ccc(F)cc3)c2c1=O)N1CCN(c2ccccc2F)CC1,-1%,/,/,/,/,/
CCOc1ccc2nc(SC3CC(=O)N(c4ccc(OC)cc4)C3=O)sc2c1 (stereo unspecified),?,?,-2%,19%,9%,21%
O=C(c1ccco1)N1CCN(Cc2ccc(Br)cc2)CC1,-1%,-5%[1.84 µM],/,-1%,-6%,/
COc1ccc(C(CC(=O)Nc2nccs2)C(C)C)cc1 (stereo unspecified),-1%,-2%,/,-2%,-10%,/
CCCN(CCC)CCCNC(=O)c1sc2nc3n(c(=O)c2c1C)CCC3,-11%,/,/,/,/,/
CCCCc1nc2c(c3c1C[C@H](C)OC3)CN(C(=O)Nc1ccc(OC)cc1)CC2,/,/,-1%[7.66 µM],/,/,-1%[9.22 µM]
O=C(O)[C@@H](O)[C@@H](O)[C@@H](O[C@H]1O[C@@H](CO)[C@@H](O)[C@@H](O)[C@@H]1O)[C@@H](O)CO,/,/,1%[17.1 µM],/,/,9%[20.6 µM]
O=C(CS(=O)(=O)c1cccc2nsnc12)Nc1ccc(F)cc1,-3%,/,/,/,/,/
O=C(Nc1ccc(Cl)c(-c2nc3ccccc3[nH]2)c1)c1ccc2c(c1)OCO2,12µM*,0%,0%,8%,-3%,6%

# High-throughput results deposited in PubChem BioAssay by National Center for Advancing Translational Sciences (NCATS).
